HCV inh = qHTS Assay for Inhibitors of Hepatitis C Virus (HCV); Huh7.5.1 HCVcc-Cre infection, luciferase reporter, 44 h; Potency, µM (highest dose often 41.8 µM), inactives show at the top dose activity change, negative = inhibition, hits mostly inhibitors; 340,000 tested, 3.4% active; AID 651820, 2012; active = well fitted inhibition curve with a large enough effect; inconclusive = small, poorly fitted or top-dose-only effect, or another doubt; inactive = no such curve, though single readings can be large or run the other way; also: potency is read from the fitted curve at half-maximal effect
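Cells (1,000/well) were plated 4 h before compound, then infected with HCVcc-Cre virus (~0.5 moi). After 44 h further culture, infection was read as luciferase luminescence following a 15 min substrate incubation at room temperature.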
MARV entry inh = qHTS for inhibitors of binding or entry into cells for Marburg Virus; Marburg virus pseudotyped entry inhibition, cell reporter; Potency, µM (top dose mostly 37.8 µM), for the others: at the highest dose activity change, negative = inhibition, actives largely listed as inhibitors; 300,000 tested, 1.8% active; AID 540276, 2011; calls by dose curve; tested in HEK293 cells; also: potency is read from the fitted curve at half-maximal effect
HCMV inh = qHTS Assay for inhibitors of the human cytomegalovirus (HCMV); HFF cells, HCMV-luciferase reporter, 72 h; active compounds read low; activity change, negative = inhibition, % at 57.5 µM; 410,000 tested, 4.5% active; in the data active = activity change below about -60%; inconclusive = no clear call, values can overlap the other calls; inactive = above about -39%
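Luciferase read-out from HCMV-luciferase-infected HFFs (MOI 1 PFU/cell) 72 h post infection at 37C; compounds added after 16 h cell attachment; activity normalized between buffer-only basal and Salinomycin (10uM) inhibitor controls.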
FMDV inh = High Throughput Screening for Foot and Mouth Disease Virus Antivirals; FMDV antiviral cell-based qHTS; Potency, µM (titrated, usually from 57.9 µM), without a hit: at the highest dose activity change, negative = inhibition, most hits filed as inhibitors; 410,000 tested, 1.2% active; calls by dose curve; tested in HEK293T cells; also: read-out not given here; potency is read from the fitted curve at half-maximal effect; nearly all actives have a fitted effect of over 45% in size
Lassa entry inh = qHTS for Inhibitors of binding or entry into cells for Lassa Virus | Lassa virus pseudotype entry inhibition, cell reporter | Potency, µM (titrated, usually from 37.9 µM), for inactives: at the top dose activity change, negative = inhibition, usual class: inhibitors | 300,000 tested, 1.2% active | AID 540256, 2011; calls by dose curve; tested in HEK293 cells; also: potency is read from the fitted curve at half-maximal effect; nearly all actives have a fitted effect of over 50% in size
Starred values were filed as active, the others as inactive; ? = inconclusive; . = no result given; ! = not confirmed by another sample; [ ] = dose if it differs, or a comment. Shown are actives, neighbours in structure and some others; about 7.9% of the full set was active somewhere. % is scaled to controls: 0 for no effect and ±100 for the full control effect.

SMILES	HCV inh	MARV entry inh	HCMV inh	FMDV inh	Lassa entry inh
CCN1C(=O)/C(=C\c2nc3ccccc3c(=O)n2-c2ccccc2)c2ccccc21	6%	?	-99*	14µM*	?
Cn1c(/C=C/c2cccc(Br)c2)nc2ccccc2c1=O	-85%	10µM*	-72*	9%	?
Cc1ccc(NC(=O)c2cc(NC(=O)c3ccco3)ccc2N2CCOCC2)cc1	13µM*	-12%	9	4%	?
CCOC(=O)NN=C1C[C@@H](O)[C@@H](O)[C@@H]2[C@H]3C(=O)N([C@@H](C)c4ccccc4)C(=O)[C@@H]3CC[C@@H]12	.	-22%[14.2 µM]	.	.	.
CCN(CC)CCn1c(NCc2ccc(OC)cc2)nc2ccccc21	?	?	-100*	-20%	-22%
CCc1ccc2nc(Nc3ccc(OC)cc3OC)c(C#N)cc2c1	3.5µM*	-5%	-7	13%	20%[46.1 µM]
Cc1nn(Cc2ccccc2)c(C)c1NC(=O)CSc1nc2sc3c(c2c(=O)n1C)CCC3	22µM*	6%	.	?	6%
CC(=O)C1(C)CCC2C3C=C(C)C4=CC(=O)CCC4(C)C3CCC21C (stereo not given)	?	11µM*	-14	-8%	?
CC(=O)c1cccc(NC(=O)Nc2sc3nc4n(c(=O)c3c2C)CCC(C)CC4)c1 (stereo not given)	.	34%[46.1 µM]	-13	-17%	.
Cc1cccc(C)c1NC(=O)CSc1nc2ncccc2o1	.	.	1	0%	1%[46.1 µM]
CCCCCCCCC(=O)N/N=C(\C)c1ccc(O)cc1O	?	?	-40	0%	?
CC(=O)c1ccc(-c2ccc(C(=O)Nc3nc(-c4ccccn4)cs3)o2)cc1	2.5µM*	.	84	-4%	.
CCCCCCn1c([C@H](C)O)nc2ccccc21	.	-12%	.	.	.
COc1cccc(-c2ccc(NC(=O)C3CCCN(Cc4cnn(C(C)C)c4)C3)cc2)c1 (stereo not given)	11µM*	?	-108*	?	?
Cc1cc(C(=O)N/N=C/c2cc(Br)ccc2OC(=O)c2ccccc2)n[nH]1	?	10µM*	103	-8%	?
CN(C)CCCOc1ccc(C(C)(C)c2ccccc2)cc1	11µM*	13µM*	-33	-15%	?
CS(=O)(=O)N1CCCC(c2nc(-c3ccc(S(=O)(=O)NCc4ccccc4)cc3)no2)C1 (stereo not given)	?	0.13µM*!	-95*	?	?
CSCc1cc(N(C)c2ccccc2)nc(-c2ccccn2)n1	2.8µM*	.	-85*	0%	.
O=[N+]([O-])c1cccnc1N1CCCCC1	3%	-2%	18	9%	-5%
Cc1cc2nc(-c3cc4ccccc4[nH]3)c(=O)n(/C=C(/c3ccccc3)n3c(=O)[nH]c4ccccc43)c2cc1C	.	.	10	.	.
Cc1c(C(=O)NCc2ccc3c(c2)OCCO3)sc(=O)n1Cc1ccccc1C(F)(F)F	.	.	-29	-12%	.
COc1cc(NC(=O)c2cc([N+](=O)[O-])ccc2NC(=O)CNC2CCCCC2)cc(OC)c1	?	-16%[46.1 µM]	15	-6%	-9%
COc1ccccc1N1CCN(c2ncc3c(n2)CCN(Cc2ccc(C)s2)C3)CC1	.	.	-7	?	14%[46.1 µM]
CC(C)CNC(=O)C(C)(C)n1cc(NC(=O)COCc2ccccc2)cn1	.	.	4	.	.
Cn1c(=N)n(CC(=O)c2ccc(F)cc2)c2ccccc21	?	?	?	-24%	?
SMILES	HCV inh	MARV entry inh	HCMV inh	FMDV inh	Lassa entry inh
CCOc1cc(/C=N/NC(N)=S)cc(Br)c1OCc1ccccc1C	11µM*	?	.	-30%	?
O=C(Nc1cccc(Cl)c1N1CCCC1)c1ccc([N+](=O)[O-])o1	?	-24%	2	-24%	-13%
O=C(NCc1ccco1)C1CCN(C(=O)c2ccc(Cl)cc2)CC1	18%	.	-10	-22%	.
CCN(Cc1ccc(OC)c(COC)c1)CC1CCCN(CCc2cccc(F)c2)C1 (stereo not given)	13µM*	.	-31	-9%	.
Cc1ccc(C(c2sc3nc(-c4ccco4)nn3c2O)N2CCN(c3ccc(F)cc3)CC2)cc1 (stereo not given)	.	.	3	21%	9%[46.1 µM]
COc1ccc(C2CC(=O)c3cc(-c4nc(-c5cccc([N+](=O)[O-])c5)cs4)c(=O)n(-c4ccccc4N)c3C2)cc1 (stereo not given)	.	6%[46.1 µM]	20	1%	?
CC(=O)Nc1sc(N/N=C\c2ccccc2)nc1-c1cccs1	-2%	11%	-4	41%	20%
CCOc1ccc(NC(=S)NC(=O)/C=C/c2ccc(Br)cc2)c([N+](=O)[O-])c1	6%	-24%	-17	12%	21µM*
Nc1c(C(=O)Nc2ccc(F)cc2)sc2nc(-c3ccco3)ccc12	?	?	-14	0%	?
COc1ccc(Cn2c(O)c(C=Nc3ccccc3)c3ccccc3c2=O)cc1	-5%	14%	-63*	-12%	?
CCCS(=O)(=O)NCCc1sc2nc(-c3ccc(Cl)cc3)nn2c1C	.	.	-66*	-16%	?
Cc1ccnc(NC(=O)C2CCC(CNc3c(N4CCCC4)c(=O)c3=O)CC2)c1 (stereo not given)	15%	1%	-75*	10%	.
CC[C@@H](C)CN1C(=O)N[C@@H](c2ccccc2)C(C(=O)OC)=C1C	.	-20%[14.2 µM]	.	.	.
Cn1nc(C(=O)Nc2ccc(S(=O)(=O)N3CCCCC3)cc2)c2ccccc2c1=O	-10%	?	13	-21%	-20%
CCOC(=O)CCN1C(=O)[C@@H]2[C@H]3[C@H](O)[C@H](O)CC(=NOCc4ccccc4)[C@@H]3CC[C@H]2C1=O	.	-7%[14.2 µM]	.	.	?
COc1ccc2c(c1)CO[C@H]([C@H](O)COC(C)=O)[C@H]2C=Cc1ccccc1	.	-2%[14.2 µM]	.	.	.
Cc1cc(C)n(-c2nc(NCCCN(C)C)c3c4c(sc3n2)CCCC4)n1	?	?	-98*	19%	?
Cc1cccc(OCCOCCn2c(-c3ccc(Cl)cc3)nc3ccccc3c2=O)c1C	.	0%[46.1 µM]	37	6%	16%[46.1 µM]
O=S(=O)(CCc1nc2ccccc2[nH]1)c1ccc(Cl)cc1	2%	-9%	-61*	-6%	2%
CCCn1c2ccccc2c2cnn(CC(=O)NCCCN3CCCC(C)C3)c(=O)c21 (stereo not given)	?	?	-65*	-7%	-27%[46.1 µM]
COc1ccc(C(=O)O/N=C(\N)c2ccncc2)cc1OC	1%	?	-13	3%	?
COc1ccc(C(=O)Nc2ncc(C)s2)cc1S(=O)(=O)N1CCOCC1	1%	.	-28	-11%	.
COc1ccc([N+](=O)[O-])cc1NC(=O)CSCc1ccc(Br)cc1	?	1%	15	-29%	19%
C[N+](C)(C)CC1CCCc2ccccc2C1=O (stereo not given)	11µM*	?	?	?	?
